About 5,700 (36%) of roughly 16,000 compounds were called active. Inconclusive results (about 24%) are left out. The call rests on the fitted dose curve; in most records, active means well fitted curve in the direction sought with a large enough effect; inconclusive means small, poorly fitted or top-dose-only effect, or effect the other way; inactive means no such curve, though single readings can be large or run the other way. The list shows a part of the results.
Biological target: Cytochrome P450 1A2 (Homo sapiens) (UniProt P05177)
Experiment: Cytochrome panel assay with activity outcomes
Conditions: recombinant CYP, pro-luciferin dealkylation, luminescence, p450-cyp1a2; series mostly up to 57.1 µM
On the % scale 0 is the no-effect control and ±100 the full control effect.

Chain of Cytochrome P450 1A2 (Homo sapiens) (P05177 whole entry, looked up): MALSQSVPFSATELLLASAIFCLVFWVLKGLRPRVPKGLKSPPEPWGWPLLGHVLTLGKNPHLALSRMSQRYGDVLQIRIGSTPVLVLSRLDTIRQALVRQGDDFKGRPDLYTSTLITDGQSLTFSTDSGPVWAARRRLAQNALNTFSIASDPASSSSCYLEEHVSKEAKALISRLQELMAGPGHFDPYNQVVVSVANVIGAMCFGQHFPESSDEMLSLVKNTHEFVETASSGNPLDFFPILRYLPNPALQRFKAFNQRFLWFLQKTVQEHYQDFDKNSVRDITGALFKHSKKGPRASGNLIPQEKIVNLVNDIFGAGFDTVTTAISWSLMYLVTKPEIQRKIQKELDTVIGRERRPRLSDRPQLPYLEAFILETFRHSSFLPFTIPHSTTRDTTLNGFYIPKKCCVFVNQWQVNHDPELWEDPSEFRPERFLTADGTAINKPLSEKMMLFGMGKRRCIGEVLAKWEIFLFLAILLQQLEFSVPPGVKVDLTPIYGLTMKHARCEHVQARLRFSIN

activity, negative = inhibition, inactive:
O=C(OCCCN1CCCCC1)c1ccc(O)cc1 -21.1% [at 11.4 µM]
CO/N=C(\C)CCN1CCc2nc(-c3ccccc3)c(-c3ccccc3)cc2C1 7.31% [at 11.4 µM]
CO[C@@H]1COC(=O)C/C=C\[C@H](C)COC(=O)[C@H](Cc2ccccc2)NC(=O)C/C=C\[C@H]1C 4.04% [at 11.4 µM]
NS(=O)(=O)c1ccc(N=Nc2c(O)c(C(=O)O)cc3ccccc23)cc1 -20.8% [at 11.4 µM]
CCCNC(=O)OC[C@@H]1O[C@H](CCO/N=C(\C)CCN2CCCCc3nc(C)c(C)cc32)C=C[C@@H]1Oc1ccc(OC)cc1 3.81% [at 11.4 µM]
CC(C)(N)CO[C@H]1C[C@H]2CC[C@@]1(C)C2(C)C -8.25% [at 11.4 µM]

AC50, inactive:
O=C(c1cnccn1)N1CCC2(CC1)CCN(c1ccccn1)CC2
O=C(c1ccccc1NS(=O)(=O)c1cccc([N+](=O)[O-])c1)N1CCOCC1
Cc1ccc(NC(=O)C2C3CCCC2C3c2ccccc2)cc1C (stereo not drawn)
CCCC[C@@H]1C[C@H]1C(NC(=O)c1ccc(-c2ccccc2)cc1)c1ccc(-c2ccccc2)cc1 (stereo partly drawn)
CCc1cccc(NC(=O)CN(C)S(=O)(=O)c2cnc[nH]2)c1
O=C(c1cnccn1)N1CCC2(CC1)CN(c1ccncc1)C2
CCOC(=O)C1=C(N)n2c(s/c(=C/c3ccccc3)c2=O)=C(C(=O)OCC)C1c1ccccc1 (stereo not drawn)
Cc1ccc(SCc2nnc(NC(=O)c3ccccc3)s2)cc1
CCCCn1nc2cc(C(=O)NCc3ccc(C(F)(F)F)cc3C(F)(F)F)ccc2c1OCC
CCn1c(CCNC(=O)c2ccc(Cl)cc2Cl)n[nH]c1=S
C[C@H](O)[C@H](O)[C@@H]1CNc2nc(N)[nH]c(=O)c2N1
Cc1ccccc1CN1CCN(CC(=O)NCCCN2CCN(c3ccc(F)cc3)CC2)C1=O
CCn1c(=O)cc(SCC(=O)N2CCN(C(=O)c3ccco3)CC2)c2ccccc21
S=C(NCc1ccco1)N1CCN(Cc2ccco2)CC1
N#Cc1ccc(CN2CCC3(CC2)CCN(C(=O)c2csnn2)CC3)cc1
NC(=O)c1ccc(C2SCC(=O)N2Cc2ccccc2)cc1 (stereo not drawn)
COc1cccc(OCc2nnc(SCC(=O)NCc3ccco3)n2C)c1
CC(O)(CS(=O)(=O)Cc1ccccc1Cl)C(=O)Nc1cccc(C(F)(F)F)c1 (stereo not drawn)
c1ccc(CN(CC2=NCCN2)c2ccccc2)cc1
COc1ccc2c(c1OC)C(=O)N(C(C)C(=O)O)C2=O (stereo not drawn)
CCN1CCN(C(=O)N[C@H](C(=O)N[C@@H]2C(=O)N3C(C(=O)O)=C(CSc4nnnn4C)CS[C@@H]23)c2ccc(O)cc2)C(=O)C1=O
Cc1ccc(C)c(S(=O)(=O)NCc2ccc(C(=O)N3CCC(Cc4ccccc4)CC3)cc2)c1
Cc1ccc(C(=O)NCCNC(=O)CN2CCOCC2)cc1
CCCC1(C(=O)OC)C=C2C(=C(C(C)C)C(=O)C2C)CN1 (stereo not drawn)

AC50, active:
CCOC(=O)c1c(NC(=S)Nc2ccccc2)sc2c1CCN(CCc1ccccc1)C2 15.8 µM
CS(=O)(=O)N1CCN(c2ccc([N+](=O)[O-])c(NCc3ccccc3)c2)CC1 12.6 µM
c1ccc(-c2nc(NCCCn3ccnc3)c3oc4ccccc4c3n2)cc1 0.0398 µM
CN(C)c1ccc(-c2nccc(NCCN3CCOCC3)n2)cc1 1.26 µM
CCCS(=O)(=O)N1CCCC(C(=O)N2CCN(C(=O)OCC)CC2)C1 (stereo not drawn) 10 µM
O=C1N=C(N2CCOCC2)S/C1=C/c1cccs1 5.62 µM
O=[N+]([O-])/C=C/c1cn(Cc2ccccc2)c2ccccc12 3.55 µM
CCCCC1CCC(c2nc(-c3ccccn3)no2)CC1 (stereo not drawn) 28.2 µM
Cc1ccccc1-c1nc(N2CCOCC2)c2ccccc2n1 2 µM
Cn1c(=O)c(-c2ccccc2)nc2cnc(N3CCNCC3)nc21 12.6 µM
CCOC(=O)C1=C(N)Oc2ccc(Br)cc2[C@@H]1[C@@H](C#N)C(=O)OCC 0.251 µM
c1ccc2c(NC3CCNCC3)nc(-c3ccoc3)nc2c1 15.8 µM
CC1=Nc2ccccc2/C1=C\c1nc(-c2ccc(C(F)(F)F)cc2)oc1O 0.891 µM
Sc1ccc2ccccc2c1CNCc1ccccc1 1.26 µM
COc1ccccc1-c1nccc(NCc2ccccc2)n1 2.51 µM
Cc1ccccc1-c1nc(Nc2ccncc2)c2ccccc2n1 0.794 µM
Cc1cccc2cc(=O)[nH]c(C)c12 14.1 µM
COc1c2c(nc3ccccc13)O[C@H]([C@@](C)(O)CO)C2 12.6 µM
Cc1nc2cnc(N(C)C)nc2n(CCc2ccccc2)c1=O 1.26 µM
COc1ccccc1C(=O)O/N=C1/CCCc2c1ccc(OC)c2[N+](=O)[O-] 0.447 µM
Cc1ccc(C(=O)Nc2cc(Cl)ccc2OC(=O)c2ccc(C)cc2)cc1 10 µM
Cc1ccccc1/C=C1\OC(=O)c2ccccc21 1.26 µM
Cc1ccc(C(=O)Nc2cc3c(oc2=O)CCCC3=O)cc1 14.1 µM
Fc1ccccc1NC(=S)NCCc1ccccc1 5.62 µM
C/C(CC(=O)NCCCN1CCOCC1)=N\NC(=O)COc1ccc(Cl)cc1 2.51 µM
CCCc1cc2c(cc1NC(=O)c1ccccc1C)OCO2 2.24 µM
O=C(Cn1nnc(-c2ccccc2)n1)OCc1ccccc1 1.78 µM
COc1cc(NC(=S)Nc2ccc(S(=O)(=O)N3CCOCC3)cc2)cc(OC)c1OC 2.51 µM
COCCn1c(=O)c(CCc2ccccc2)nc2cncnc21 10 µM
Cn1c(=S)c2[nH]c(SCCCc3ccccc3)nc2n(C)c1=O 3.16 µM
COc1ccccc1CN1C(=O)c2ccncc2C1=O 14.1 µM
c1ncc(-c2ccoc2)c(NC2CC2)n1 15.8 µM
COc1ccc2[nH]cc(CCNc3ccnc(-c4ccc(N(C)C)cc4)n3)c2c1 0.631 µM
